Assay outcomes from PubChem BioAssay.
Mdm2-MdmX inh – inhibitors of human Mdm2/MdmX interaction; O15151+Q00987; SaOS-2 split-luciferase Mdm2/MdmX complementation, luminescence; inhibition, % at 8 µM; 330,000 compounds, 3% hits;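 active means inhibition of at least 50% at 8 µM in the primary screen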
Target sequence (O15151 whole entry, looked up): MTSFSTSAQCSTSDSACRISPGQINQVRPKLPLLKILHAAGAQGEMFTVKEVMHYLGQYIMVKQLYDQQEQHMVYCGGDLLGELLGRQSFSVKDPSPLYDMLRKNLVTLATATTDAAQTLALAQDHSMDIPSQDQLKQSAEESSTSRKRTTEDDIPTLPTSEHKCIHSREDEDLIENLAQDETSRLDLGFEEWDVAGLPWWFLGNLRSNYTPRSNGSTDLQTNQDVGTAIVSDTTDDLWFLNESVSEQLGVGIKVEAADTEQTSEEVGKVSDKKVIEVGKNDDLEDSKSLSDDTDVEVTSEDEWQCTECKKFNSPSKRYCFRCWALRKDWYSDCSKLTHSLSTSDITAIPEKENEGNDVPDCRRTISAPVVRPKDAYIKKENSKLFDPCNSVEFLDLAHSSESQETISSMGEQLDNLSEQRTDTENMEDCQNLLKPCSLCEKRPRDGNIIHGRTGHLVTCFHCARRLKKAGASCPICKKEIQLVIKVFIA
Target sequence (Q00987 whole entry, looked up): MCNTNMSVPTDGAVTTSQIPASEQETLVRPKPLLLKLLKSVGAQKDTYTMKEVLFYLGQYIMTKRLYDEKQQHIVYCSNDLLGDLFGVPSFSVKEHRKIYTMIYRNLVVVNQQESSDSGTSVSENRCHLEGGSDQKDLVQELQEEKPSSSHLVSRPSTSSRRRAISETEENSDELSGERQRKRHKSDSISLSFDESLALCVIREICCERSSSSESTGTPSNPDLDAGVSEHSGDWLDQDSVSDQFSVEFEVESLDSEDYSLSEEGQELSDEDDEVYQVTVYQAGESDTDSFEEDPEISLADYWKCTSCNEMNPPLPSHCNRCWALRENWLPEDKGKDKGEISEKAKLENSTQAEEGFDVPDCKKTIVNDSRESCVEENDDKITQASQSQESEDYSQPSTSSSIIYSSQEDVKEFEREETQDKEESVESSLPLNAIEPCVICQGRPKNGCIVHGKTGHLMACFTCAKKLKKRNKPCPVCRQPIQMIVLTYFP
KKLEB tox – counter-screen for CF NF-kB inhibitors: cytotoxicity; KKLEB CF airway cells viability, ATPlite luminescence, overnight; active compounds read low; cells stimulated with P. aeruginosa culture filtrate; activity change (cytotoxicity), % at 5 µM; 360,000 compounds, 0.36% hits;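 active means corrected activity change at or below -50% at 5 µM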
LGR2 antag – inhibitors of bursicon-induced Drosophila LGR2 receptor cAMP signaling. HEK293 LGR2, CRE-luciferase, bursicon-stimulated, 4 h. inhibition, % at 9.99 µM. 380,000 compounds, 0.35% hits. AID 720647;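 active means drop in luminescence signal, shown as inhibition above about 50% in the replicate tests, limit read from the data, passing the limit was not always enough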;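 further: agonist challenge used bursicon conditioned medium at about half maximal strength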
HSP90 refold inh – HSP90 refolding inhibition in rabbit reticulocyte lysate; luciferase refolding luminescence, 3 h; inhibition, % at 5.6 µM; 290,000 compounds, 0.91% hits; AID 1789;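 active means inhibition above the screen-wide mean plus 3 SD, computed separately per campaign, cut at about 16% in these data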;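 further: 0% = DMSO wells and 100% = 60 µM geldanamycin wells; inhibitors lower the luminescence because luciferase stays unfolded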
Peg3 prom inh – inhibitors of Peg3 promoter; inhibition, % at 20 µM; 360,000 compounds, 1.7% hits; HeLa PEG-Prom luciferase reporter, luminescence, overnight; AID 588405;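 active means inhibition of at least 50% at 20 µM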
CF NFkB block – inhibitors of cystic fibrosis induced NF-kB; KKLEB NF-kB-GFP reporter, PAF-induced, GFP fluorescence overnight; 360,000 compounds, 0.86% hits; AID 588850; inhibition, % at 5 µM;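 active means at least 50% inhibition at 5 µM, scaled per plate between neutral and stimulator controls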;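 further: PAF is a Pseudomonas aeruginosa culture filtrate used as stimulus; plate controls were PAF-stimulated DMSO wells for no effect and unstimulated DMSO wells for full effect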
Mdm2 MdmX conf – human Mdm2/MdmX binding inhibition, confirmed | shares compounds with Mdm2-MdmX inh | luminescent assay | inhibition, % at 8 µM | 10,000 compounds, 55% hits; in the data active means inhibition above about 40%
Full FLuc ctr – full-length luciferase inhibition in Mdm2/MdmX counter-screen. inhibition, % at 8 µM. 6,200 compounds, 77% hits. SaOS-2 full-length luciferase counterscreen, luminescence. AID 504607. shares compounds with Mdm2-MdmX inh;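 active means mean inhibition at 8 µM reaching about 37%, which flags the compound as non-specific, limit read from the data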;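 further: p53-null SaOS-2 cells with luciferase driven by a doxycycline-inducible promoter; compound on cells about two nights before reading with doxycycline added after day one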
Numbers without * were called inactive; · = no result shown. Compounds with a hit are over-represented: about 3.6% of the library has one in this group of screens.

SMILES | Mdm2-MdmX inh | KKLEB tox | LGR2 antag | HSP90 refold inh | Peg3 prom inh | CF NFkB block | Mdm2 MdmX conf | Full FLuc ctr
C[C@@H]1CCCCO[C@@H](CN(C)S(C)(=O)=O)[C@@H](C)CN([C@H](C)CO)C(=O)c2cc(NC(=O)c3ccccc3)ccc2O1 | · | · | -1 | · | · | · | · | ·
CCS(=O)(=O)Nc1ccc2c(c1)C(=O)N(C)[C@H]1CC[C@@H](CC(=O)Nc3ccccc3)O[C@@H]1CO2 | · | · | 4 | · | · | · | · | ·
CO[C@H]1CC[C@H]2CCN(C)C(=O)C[C@H](c3ccccc3)CN(C)C(=O)c3cc(C#N)ccc3OC[C@H]1O2 | · | · | 4 | · | · | · | · | ·
CNC(=O)C[C@H]1CC[C@H]2[C@H](COc3ccc(NC(=O)Nc4ccccc4)cc3C(=O)N2C)O1 | · | · | -7 | · | · | · | · | ·
O=C1c2ccccc2C(=O)C12OC2c1ccc(Cl)cc1 (stereo not drawn) | 81* | · | · | 0 | · | · | -8 | ·
CCCCN(C)CC(O)Cn1cc(/C=C/C(=O)c2ccc(OCC)cc2)c2ccccc21 (stereo not drawn) | 69* | · | · | 3 | · | · | 19 | ·
N/C(=N\NC(=O)c1sccc1OCc1ccc(Cl)cc1Cl)c1ccccn1 | 62* | 4 | 14 | 0 | 30 | 11 | 65* | 35
Cc1ccc(/C(N)=N/OC(=O)c2cccc(Cn3cc(C(F)(F)F)ccc3=O)c2)cc1 | 89* | -6 | -32 | 3 | 11 | 2 | 50* | 76*
C[C@@H]1CN([C@H](C)CO)C(=O)Cc2cc(NC(=O)Cc3cn(C)c4ccccc34)ccc2O[C@H]1CN(C)S(=O)(=O)c1cccs1 | · | · | 24 | · | · | · | · | ·
COc1ccc(-c2nc3cnccn3c2Nc2ccc3c(c2)OCO3)cc1 | 53* | -3 | -20 | -3 | 32 | 22 | 6 | ·
O=C(C[C@H]1C[C@@H]2c3cc(NC(=O)Cc4ccncc4)ccc3O[C@@H]2[C@H](CO)O1)NCc1cccnc1 | · | · | -11 | · | · | · | · | ·
C[C@@H]1CN([C@@H](C)CO)C(=O)c2cc(NC(=O)Nc3ccc4c(c3)OCO4)ccc2O[C@H]1CN(C)C(=O)Nc1ccccc1 | · | · | -4 | · | · | · | · | ·
COc1ccc(-c2ccc3c(c2)O[C@H](CN(C)C(=O)Nc2ccccc2F)[C@H](C)CN([C@@H](C)CO)S3(=O)=O)cc1 | · | · | -6 | · | · | · | · | ·
COc1ccc(C/C(N)=N/OC(=O)C(c2ccccc2)c2ccccc2)cc1OC | 46 | -14 | · | 1 | 29 | 8 | · | ·
CSc1cccc(NC(=O)NCc2cccc(CNC(=O)Nc3cccc(SC)c3)c2)c1 | 56* | -3 | 23 | 2 | 23 | -3 | 46* | 67*
CCCCN1/C(=C/c2ccc3ccccc3[n+]2CC)Sc2ccccc21 | 77* | 4 | · | -1 | 48 | -151 | 76* | 32
CCOC(=O)c1[nH]c2ccc(OC)cc2c1NC(=S)N1CCN(c2cccc(Cl)c2)CC1 | 50* | 1 | -2 | -2 | 16 | 5 | 21 | ·
COc1ccc(-c2nc3ccccc3c(C(=O)Nc3ccc(S(=O)(=O)Nc4cc(C)on4)cc3)c2C)cc1 | 76* | -9 | · | -2 | 27 | 27 | 56* | 53*
Cc1nc([N+](=O)[O-])c(Br)n1CC(=O)c1ccc2ccccc2c1 | 87* | -52* | · | 17* | 47 | 64* | 23 | ·
COc1ccc(N2CCN(c3ncnc4c3[nH]c3ccccc34)CC2)cc1 | 16 | 5 | · | -6 | 29 | -14 | · | ·
C[C@H](CO)N1C[C@H](C)[C@H](CN(C)C(=O)C2CC2)Oc2ncc(-c3ccc(C(=O)N(C)C)cc3)cc2C1=O | · | · | -32 | · | · | · | · | ·
COc1ccc(S(=O)(=O)N(C)C[C@H]2OCCCC[C@H](C)Oc3ccc(NC(=O)c4ccncc4)cc3C(=O)N([C@@H](C)CO)C[C@@H]2C)cc1 | · | · | 4 | · | · | · | · | ·
CC1CCN(C(=O)CN2C(=O)c3ccccc3S2(=O)=O)CC1 | 54* | 6 | · | -7 | -80 | 4 | 37 | ·
Cc1ccc(S(=O)(=O)N(C)C[C@@H]2Oc3ccc(NC(=O)Nc4ccccc4)cc3C(=O)N([C@@H](C)CO)C[C@H]2C)cc1 | · | · | 5 | · | · | · | · | ·
CC(C)c1nnc(NC(=O)c2nc(S(=O)(=O)Cc3ccccc3)ncc2Cl)s1 | 97* | -87* | 7 | 8 | 105* | 100* | 76* | 50*
SMILES | Mdm2-MdmX inh | KKLEB tox | LGR2 antag | HSP90 refold inh | Peg3 prom inh | CF NFkB block | Mdm2 MdmX conf | Full FLuc ctr
CO[C@H]1CN(C)C(=O)c2ccc(NS(C)(=O)=O)cc2OC[C@@H](C)N(CCC(F)(F)F)C[C@H]1C | · | · | 1 | · | · | · | · | ·
FC(F)(F)c1nnc(-c2ccccc2)nc1N1CCCC1 | 19 | -14 | -5 | -1 | 7 | 10 | · | ·
C(=N\Nc1nc2ccccc2[nH]1)/c1cccc2nccnc12 | 74* | -18 | -6 | 2 | -20 | 0 | 65* | 32
CO[C@@H]1CN(C)C(=O)c2ccc(NC(=O)C3CCCC3)cc2OC[C@@H](C)NC[C@@H]1C | · | · | -17 | · | · | · | · | ·
Nc1ccc[n+](CC(=O)c2ccccc2)c1 | -16 | -2 | 1 | 1 | 4 | 2 | · | ·
Cc1cccc(NC(=O)c2cccc(NC(=O)c3ccco3)c2)c1 | · | -20 | -5 | · | -38 | 9 | · | ·
COc1cc(OCc2ccccc2)c(C(=O)/C=C/c2ccc3c(c2)OCO3)c(OC)c1OC | 70* | -4 | 22 | · | 39 | 12 | 37 | ·
CC1(C)Cc2c(c(N3CCOCC3)nc3sc4c(NCc5ccccc5)nnnc4c23)CS1 | 94* | -31 | · | 2 | 21 | 25 | 6 | ·
COc1ccc(-c2csc(NC(=O)c3ccco3)n2)cc1 | -110 | 13 | · | 0 | -397 | -4 | · | ·
CC(=O)C(C(c1ccccc1)c1c[nH]c2ccccc12)[N+](=O)[O-] (stereo not drawn) | 53* | -5 | 6 | 0 | 32 | 0 | 61* | 57*
COc1ccc(/C=C2\C(=O)N(c3nc(-c4ccc(Br)cc4)cs3)N=C2c2ccccc2)cc1 | · | · | · | 3 | · | · | · | ·
COC(=O)c1c(C)oc2ccc(N(C(=O)c3ccncc3)S(=O)(=O)c3ccc(C)cc3)cc12 | 56* | 3 | · | 3 | 20 | 33 | 52* | 86*
COc1ccc(/C=C2\SC(=S)N(CCCC(=O)N3CCN(C)CC3)C2=O)cc1 | 26 | 0 | -18 | 3 | -25 | -8 | · | ·
Cc1cc(C)cc(C(=O)Nc2ccc(NC(=O)Cc3ccccc3)cc2)c1 | 52* | 12 | 0 | -2 | 12 | -15 | 10 | ·
CC(=O)c1ccc2c(c1)N(CCCN(C)C)c1ccccc1S2 | · | -6 | -12 | · | -7 | 3 | · | ·
Cc1ccccc1C[n+]1cccc2ccccc21 | -4 | -12 | -4 | · | 4 | 6 | · | ·
